Drawing on the supplement of paper PMC9262897, “Low-cost anti-mycobacterial drug discovery using engineered E. coli” (Nature Communications, 2022), this text covers growth for 14 compounds.

SMILES strings stand for the structures. Counter-ions that a name gives are not always drawn. ± gives the standard deviation of the averaged measurements.

For this assay, the system named is E. coli TESEC Mtb Alr. Kind of assay: growth (OD600 after 10 h); higher = more growth (less inhibition). As to conditions: arabinose 100000 nM; compound 0.1 mM; raw OD600 reference: median of DMSO wells 0.201, cell-free background 0.041. The method, then:
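TESEC Mtb Alr E. coli, or the Alr+ wild-type control, in 384-well plates with Prestwick library compounds at 0.1 mM and 1% DMSO, across arabinose induction levels of 1E3 to 1E7 nM. Growth is read as OD600 after 10 h at 37 °C in triplicate biological replicates.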
As to `CC(C)(C)NCC(O)c1ccccc1Cl` (centres undefined) [Tulobuterol], the growth was found to be 0.174 ± 0.013.

The compound `Clc1ccc(C(OCCN2CCCCC2)c2ccccc2)cc1` (centres undefined) [Cloperastine hydrochloride] showed a growth of 0.174 ± 0.0052.

For `CN(C)C(=O)Oc1cc(OC(=O)N(C)C)cc(C(O)CNC(C)(C)C)c1` (centres undefined) [Bambuterol hydrochloride], the growth amounted to 0.232 ± 0.02.

For `C[C@@H]1C[C@@H]([C@H](O)CC2CC(=O)NC(=O)C2)C(=O)[C@@H](C)C1` [Cycloheximide], the growth came out at 0.195 ± 0.009.

As to `CC(Cc1ccc(O)cc1)NCC(O)c1cc(O)cc(O)c1` (centres undefined) [Fenoterol hydrobromide], the growth was 0.184 ± 0.0055.

The compound `COc1ccc(CCN)cc1OC` [Homoveratrylamine] registered a growth of 0.182 ± 0.019.

In turn, `C(#CCN1CCCC1)CN1CCCC1` [Tremorine dihydrochloride] yielded a growth of 0.239 ± 0.013.

The compound `O=C1CC[C@@]2(O)[C@H]3Cc4ccc(O)c5c4[C@@]2(CCN3CC2CC2)[C@H]1O5` [Naltrexone hydrochloride dihydrate] showed a growth of 0.173 ± 0.023.

Turning to `C[N+]1(C)CCCC(OC(=O)C(O)(c2ccccc2)c2ccccc2)C1` (centres undefined) [Mepenzolate bromide], the growth was 0.203 ± 0.022.

The compound `C1CCc2nnnn2CC1` [Pentylenetetrazole] yielded a growth of 0.233 ± 0.021.

As for `CC(=O)NC1CCSC1=O` (racemic) [N-Acetyl-DL-homocysteine Thiolactone], the growth turned out to be 0.222 ± 0.031.

`CNC(C)(C)Cc1ccccc1` [Mephentermine hemisulfate]: the growth amounted to 0.224 ± 0.012.

`N[C@@H]1C[C@H]1c1ccccc1` [Tranylcypromine hydrochloride]: the growth worked out at 0.203 ± 0.02.

`CC(NC(C)(C)C)C(=O)c1cccc(Cl)c1` (centres undefined) [Bupropion hydrochloride] yielded a growth of 0.229 ± 0.023.
